Bioassay records from PubChem.
An excerpt weighted towards active compounds, which were near 3.6% of everything screened.
GDH-TPI inh: counter-screen for M. tuberculosis FBA inhibitors: GDH-TPI coupled enzymes | GDH-TPI coupled enzyme counterscreen, NADH absorbance | inhibition, % at 4.8 µM | actives 1.2% (n = 360,000) | AID 588335; in the data active = inhibition above about 30%;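 note: 0% = DMSO wells and 100% = wells lacking the enzyme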
Mtb bLac sens: beta-lactam sensitization of Mtb H37Rv | M. tuberculosis H37Rv growth with meropenem, percent inhibition | inhibition, % at 25 µM | actives 0.27% (n = 330,000) | AID 434955; call rule not given here;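 note: growth measured after seven days incubation then overnight dye step; 0% = bacteria only wells and 100% = bacteria with antibiotic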
Mtb FBA inh: inhibitors of M. tuberculosis fructose-bisphosphate aldolase | P9WQA3 | purified M. tuberculosis FBA, fluorescence read-out | inhibition, % at 1 µM | actives 2.3% (n = 360,000) | AID 588726; in the data active = inhibition above about 27%;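 note: 0% = vehicle and 100% = reference inhibitor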
Target sequence (P9WQA3 whole entry, looked up): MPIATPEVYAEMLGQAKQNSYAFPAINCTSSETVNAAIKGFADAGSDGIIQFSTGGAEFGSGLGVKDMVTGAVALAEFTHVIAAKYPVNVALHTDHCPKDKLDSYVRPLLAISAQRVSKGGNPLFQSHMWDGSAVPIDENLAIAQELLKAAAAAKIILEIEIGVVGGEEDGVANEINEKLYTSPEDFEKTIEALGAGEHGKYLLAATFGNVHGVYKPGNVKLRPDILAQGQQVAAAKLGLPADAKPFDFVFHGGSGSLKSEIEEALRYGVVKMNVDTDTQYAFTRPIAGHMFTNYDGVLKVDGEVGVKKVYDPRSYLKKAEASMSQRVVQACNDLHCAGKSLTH
Mtb hypoxia rep: inhibitors of hypoxia-regulated fluorescent reporter in Mycobacterium tuberculosis; fluorescence inhibition, % (test concentration not listed); actives 0.1% (n = 300,000); M. tuberculosis hypoxia-regulated fluorescent reporter, fluorescence; in the data active = fluorescence inhibition mostly above about 23%, no sharp cut-off; inactive = mostly below about 17%
VHR inh abs: DUSP3 (human) phosphatase inhibition; P51452; recombinant VHR phosphatase, pNPP absorbance; inhibition, % at 13.3 µM; actives 0.52% (n = 290,000); AID 1654; in the data active = inhibition above about 50%
Target sequence (P51452 whole entry, looked up): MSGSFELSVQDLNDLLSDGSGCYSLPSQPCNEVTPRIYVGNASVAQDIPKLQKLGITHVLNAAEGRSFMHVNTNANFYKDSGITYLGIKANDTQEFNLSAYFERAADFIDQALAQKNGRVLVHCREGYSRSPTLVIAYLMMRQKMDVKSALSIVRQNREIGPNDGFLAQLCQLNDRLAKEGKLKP
The depositor's hits bear a star; / = no result given; + = active, no number.

SMILES	GDH-TPI inh	Mtb bLac sens	Mtb FBA inh	Mtb hypoxia rep	VHR inh abs
CCOC1OC(C(=O)NCc2ccccc2)=CC(c2csc3ccccc23)C1CCCO (stereo unspecified)	/	/	/	3	/
COc1ccc(OC)c(/C=N/NC(=O)CCCC(=O)Nc2cccc(Br)c2)c1	2	18	60*	/	-1
CCCCOCCCn1c(N)c(C(=O)OCCOC)c2nc3ccccc3nc21	15	35	134*	/	15
C#CCOCCOCCOCCNc1nc(N2CCOCC2)nc(N2CCN(C(=O)C(CC(N)=O)n3cc(C(N)C(C)C)nn3)CC2)n1 (stereo unspecified)	/	/	/	6	/
Cc1csc(NC(CO)c2nc3ccccc3n2CCOCCO)n1 (stereo unspecified)	-1	-3	2	7	/
COc1ccc(OC)c(/C=N/NC(=O)c2ccc(=O)[nH]n2)c1	12	-2	-4	/	-7
Nc1ccc(C(=O)NN=Cc2cn(Cc3ccccc3F)c3ccccc23)cc1	/	/	/	4	/
CCOC(=O)C1C2COc3ccc(Br)cc3C2N2C(=O)N(c3cccc(F)c3)C(=O)[C@@]12C (stereo partly specified)	/	/	/	1	/
CC(Cl)=CCn1c(N2CCCC2)nc2c1c(=O)[nH]c(=O)n2C	/	/	/	7	/
COC(=O)C1=C(c2ccc(F)cc2OCc2ccccc2)CC2CCC1N2C(=O)N1CCC(O)CC1 (stereo unspecified)	/	/	/	2	/
COC(=O)c1c(NC(=O)CN2C(=O)NC3(CCCCC3C)C2=O)sc2c1CCC2 (stereo unspecified)	18	4	0	29*	/
COc1cccc(C(=O)NC(C)C(c2cccs2)N2CCOCC2)c1 (stereo unspecified)	-5	2	-1	12	53*
COc1ccc(/C=C/C(=O)Nc2cccc(S(=O)(=O)NC3=NCCCCC3)c2)cc1	51*	-3	6	2	26
C=CCN1CCN(C(=O)CSc2ccccc2)CC1	7	-3	1	14	57*
Cc1ccc(/C=N/NC(=O)c2nnn(-c3nonc3N)c2CSc2ccccc2)cc1	12	-1	-1	/	-10
COC(=O)c1ccc(Nc2nnc(-c3ccc(C)c(S(=O)(=O)NCC4CCCO4)c3)c3ccccc23)cc1 (stereo unspecified)	23	3	0	/	13
Cc1ccc(-c2nc3ncccc3o2)cc1NC(=O)c1ccco1	3	-8	-2	/	/
O=C(CCn1c2c(c3ccccc31)CCCC2)NNC(=O)c1ccc(Cl)c([N+](=O)[O-])c1	15	6	3	-2	52*
Cc1ccc(/C=N/N=C/c2ccc(C)cc2)cc1	4	17	3	/	3
Cc1c(N2C(=O)CS/C2=N\N=C\c2ccccc2O)c(=O)n(-c2ccccc2)n1C	32*	-3	-1	/	6
CCOC(=O)C1C2COc3cc(OC)ccc3C2N2C(=O)N(c3ccc(Cl)cc3)C(=O)[C@@]12C (stereo partly specified)	/	/	/	5	/
COc1ccc(-c2cccc(C3C4C=CCC[C@@]4(C)C(=O)N3Cc3ccccc3)c2)cc1 (stereo partly specified)	/	/	/	9	/
O=C1/C(=C/c2cccnc2)Oc2cc(OS(=O)(=O)c3ccccc3)ccc21	46*	99	4	1	-23
CCCCC1CC1C(NC(=O)c1ccco1)c1ccc(C(=O)OC)cc1 (stereo unspecified)	/	/	/	9	/
Cc1cccn2c(=O)c3cc(C(=O)NCc4cccnc4)c(=N)n(C(C)C)c3nc12	16	-10	+	-5	13
SMILES	GDH-TPI inh	Mtb bLac sens	Mtb FBA inh	Mtb hypoxia rep	VHR inh abs
NC(=O)c1ccccc1NC(=O)Nc1cccc(Cl)c1	-2	-12	4	4	1
CC1NC(=O)[C@@]2(C)C(c3ccccc3)C3COc4ccc(Cl)cc4C3N2C1=O (stereo partly specified)	/	/	/	-6	/
CC1=NN(/C(=N/c2nnc(C)s2)Nc2ccccc2)[C@H](c2ccc(C)cc2)S1	/	/	/	13	/
COc1ccc(N2CCN(C(=O)c3cc4c(s3)-c3ccccc3OC4)CC2)cc1	12	0	4	10	17
CC(=O)N=c1c(C#N)cc2c(=O)n3cccc(C)c3nc2n1CCCOC(C)C	5	-2	+	7	14
CCOc1ccc(-c2c(C(=O)NN=Cc3ccc(C)s3)nnn2-c2nonc2N)cc1	/	/	/	8	/
Cc1cccc(N=Cc2c(O)[nH]c3ccccc23)n1	/	/	/	9	/
COc1ccc(C(=O)COC(=O)CNC(=O)c2ccc(C)s2)c(OC)c1	15	0	2	35*	/
COc1cc(C(C)=NNC(=O)CN2CCN(S(=O)(=O)c3ccc(C)cc3)CC2)ccc1O	/	/	/	10	/
CCOc1cc(C=NNc2cc(C)nc(-n3nc(C)cc3C)n2)ccc1O	/	/	/	39*	/
c1ccc(-c2ccc(-c3ccncn3)cc2)cc1	-2	6	117*	13	/
CN1c2ccsc2/C(=N/NC(=O)c2c(F)cccc2F)CS1(=O)=O	34*	63	0	/	2
COc1cccc(CN(C)C(=O)c2ccc(COc3ccc(Cl)cc3)cc2)c1OC	0	59	-2	10	58*
CCN1CCN(CCCNC(=O)c2ccc3c(c2)N(Cc2ccccc2)CCS3)CC1	-3	5	170*	12	-1
Nc1cc(=O)[nH]c(SCC(=O)c2ccc(O)cc2O)n1	34*	3	-2	-2	12
O=C(/C=C/Nc1cccc([N+](=O)[O-])c1)c1ccco1	35*	5	-2	16	/
CN(C)c1ccc(C(=O)N=c2sccn2C)cc1[N+](=O)[O-]	38*	-2	-4	13	-6
O=C(NN=Cc1ccccc1Cl)c1cccc(F)c1	/	/	/	7	/
COc1ccccc1N1CCN(S(=O)(=O)c2cn(C)c(=O)n(C)c2=O)CC1	3	0	0	3	-2
CC(C)CNc1ncnc2c1sc1nc(N3CCOCC3)c3c(c12)CC(C)(C)OC3	4	-4	4	6	24
CC(C)(C)NC(=O)CSc1nc(Cc2ccccc2)nc2ccccc12	-11	-8	-1	22	26
CC(C)c1nc(CN(C)C(=O)NC(C(=O)NC(Cc2ccccc2)CC(O)C(Cc2ccccc2)NC(=O)OCc2cncs2)C(C)C)cs1 (stereo unspecified)	/	/	/	-11	/
CC(C)CCn1c(N)c(S(=O)(=O)c2cccs2)c2nc3ccccc3nc21	12	53	116*	-13	12
COc1ccccc1/C=N/N=C(/N)N[N+](=O)[O-]	23	5	-3	/	18
